Here are results for seven compounds from PubChem BioAssay (Tox21).

Unmarked numbers belong to inactive results. Inconclusive results are not listed. Active and inactive are the calls of the source. Unless noted, calls come from the whole dose curve; as a rule, active = well fitted curve in the direction sought with a large enough effect in the repeat runs; inconclusive = weak or mixed curves; inactive = no such curve, though single readings can be large; an effect the other way counts as inactive or inconclusive.

For experiment [1], the target named is Thyrotropin-releasing hormone receptor (Homo sapiens) (UniProt P34981). The experiment is described as follows: qHTS assay to identify small molecule agonists of the thyrotropin-releasing hormone receptor (TRHR) signaling pathway (AID 1346891; calls by dose curve;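 note: HEK293 cells expressing TRHR with calcium dye readout; series mostly up to about 58 µM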). In a few lines: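 HEK293/TRHR cells, 1500 per well, 18 h 37 °C; Ca dye 2 h 37 °C; pin-tool compound addition (agonist mode); kinetic fluorescence 3 min, 1 s reads; 15 concentrations, triplicate.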

The nature of experiment [2]: Human pregnane X receptor (PXR) small molecule agonists, qHTS cell viability counter screen (AID 1346977). Note: nearly all actives have a fitted effect of over 50% in size. Note: potency is the fitted concentration of half-maximal effect. The method, boiled down:
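Fluorescence read-out (CellTiter-Fluor) of viability in PXR-Luc HepG2 cells, multiplexed with the luciferase agonist read. Compounds in DMSO added after 5hr plating; 24hr total exposure at 37C, 5% CO2.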

Experiment [3] in a line: Caspase-3/7 induction in HepG2 cells by small molecules, qHTS assay (AID 1346978). Note: nearly all actives have a fitted effect of over 15% in size. The method, boiled down:
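Wild-type HepG2 cells, 2,000/well, settled 5 hr at 37 C and 5% CO2, then compound-treated for 17 hr; caspase-3/7 activity read by luminescent Caspase-Glo 3/7 after 30 min at room temperature.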
(qHTS replaces the single test concentration by a dilution series.)

Experiment [4] is described as follows: Caspase-3/7 induction in CHO-K1 cells by small molecules, qHTS cell viability counter screen (AID 1346979). Note: nearly all actives have a fitted effect of over 35% in size. In a few lines:
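CHO-K1 wt, 1,500 cells/well; 5hr pre-incubation 37C/5% CO2; compound pin transfer (DMSO); 16hr exposure; CellTiter-Fluor added, 1hr, fluorescence read.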

Experiment [5] can be described thus: Caspase-3/7 induction in HepG2 cells by small molecules, qHTS cell viability counter screen (AID 1346981). Note: series mostly up to about 92 µM; nearly all actives have a fitted effect of over 30% in size. The method, boiled down: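 Fluorescence read-out of live-cell protease activity (CellTiter-Fluor) after 1 hr with reagent. This was measured in the same wells as the caspase-3/7 luminescence, on HepG2 cells exposed to DMSO-dissolved compounds for 16 hr at 37 C.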

Experiment [6] deals with Nuclear receptor subfamily 1 group I member 2 (Homo sapiens) (UniProt O75469). The experiment is described as follows: Human pregnane X receptor (PXR) small molecule agonists, qHTS assay (AID 1346982). Note: nearly all actives have a fitted effect of over 35% in size. In a few lines: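 HepG2 PXR-Luc reporter line, 5% charcoal-stripped FBS; 5 hr pre-incubation, compound (DMSO) 24 hr at 37 C/5% CO2; ONE-Glo 30 min RT; luminescence read-out.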

Experiment [7] has as its target Nuclear receptor subfamily 1 group I member 2 (Rattus norvegicus) (UniProt Q9R1A7). As to the kind of experiment: Rat pregnane X receptor (rPXR) activation by small molecules, qHTS assay (AID 1346983). Note: nearly all actives have a fitted effect of over 20% in size. The settings on record: rPXR luciferase reporter cells, One-Glo luminescence, 24 h; hits give high values. In a few lines: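 Cell-based rPXR activation assay: rPXR cells, 2,000 per well, rested 5hr at 37 C, then exposed to compounds in DMSO for 24 hr at 37 C. Luciferase activity read by One-Glo luminescence after 30 min at room temperature.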

The target in experiment [8] is Nuclear receptor subfamily 1 group I member 2 (Homo sapiens) (UniProt O75469). The experiment is described as follows: Human pregnane X receptor (PXR) activation by small molecules, qHTS assay (AID 1346985). Note: nearly all actives have a fitted effect of over 40% in size. The method, boiled down:
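DPX-2 cells (HepG2 co-transfected with a PXR response element and a CYP3A4-promoter luciferase construct) were seeded at 2,000 per well, rested 5 hr at 37C, then exposed to DMSO-dissolved compounds for 24 hr. Activation was read as luciferase luminescence.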

The target of experiment [9] is Acetylcholinesterase (Homo sapiens) (UniProt P22303). The experiment is described as follows: Acetylcholinesterase (AChE) small molecule antagonists: colormetric cell-based qHTS assay (AID 1347395; calls by dose curve; note: nearly all actives have a fitted effect of over 30% in size). In a few lines:
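SH-SY5Y cells; cpd 30 min 37 C; + DTNB/acetylthiocholine, 90 min 37 C; colorimetric thiocholine read; qHTS.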

Experiment [10] has the same target. The experiment is described as follows: Acetylcholinesterase (AChE) small molecule antagonists: enzyme-based qHTS assay (AID 1347397; calls by dose curve; note: nearly all actives have a fitted effect of over 55% in size). Particulars: Potency: AChE enzyme activity inhibition; outcome: AChE enzyme activity inhibition. In a few lines: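 Colorimetric DTNB read-out of thiocholine released from acetylthiocholine by recombinant human AChE (50 mU/mL as dispensed). Compounds were preincubated 30 min at RT before substrate/DTNB addition, with a 10 min RT reaction.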

For experiment [11] the target is unchanged. The experiment is described as follows: Acetylcholinesterase (AChE) small molecule antagonists: fluorescence cell-based qHTS assay (AID 1347398; calls by dose curve; note: nearly all actives have a fitted effect of over 50% in size). Particulars: Potency: AChE activity; outcome: AChE activity. In a few lines:
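SH-SY5Y, 2,000 cells/well, attached overnight; cmpd 30 min 37 C; acetylthiocholine/Thiolite Green cocktail 40 min RT; fluorescence Ex/Em 490/520 nm.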

Experiment [12] has the same target. The experiment is described as follows: Acetylcholinesterase (AChE) small molecule antagonists: enzyme-based qHTS assay with human liver microsomes (AID 1347399; calls by dose curve; note: nearly all actives have a fitted effect of over 60% in size). The settings on record: Potency: qHTS inhibition; outcome: qHTS inhibition. In a few lines: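 Recombinant human AChE (50 mU/mL in the enzyme mix) and human liver microsomes (0.25 mg/mL final) were preincubated with compound and NADPH (0.25 mg/mL final) for 30 min at 37 C. Acetylthiocholine/DTNB was then added; thiocholine was read colorimetrically after 10 min at room temperature.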

Experiment [13] deals with Cytochrome P450 2D6 (Homo sapiens) (UniProt P10635). As to the kind of experiment: Cytochrome P450 Family 2 Subfamily D Member 6 (CYP2D6) small molecule antagonists: luciferase reporter qHTS assay (AID 1671196). Note: nearly all actives have a fitted effect of over 50% in size. Note: potency is the fitted concentration of half-maximal effect. In a few lines:
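Luminogenic proluciferin substrate, CYP2D6 enzyme; 10 min RT preincubation with compound, NADPH regeneration system added, 1 h RT. Stop/detection reagent, 20 min RT, luminescence read (RLU). Signal proportional to CYP activity.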
In general terms: In a reporter assay the amount or activity of a reporter protein is the signal.

For experiment [14], the target named is Cytochrome P450 2C19 (Homo sapiens) (UniProt P33261). As to the kind of experiment: Cytochrome P450 Family 2 Subfamily C Member 19 (CYP2C19) small molecule antagonists: luciferase reporter qHTS assay (AID 1671197). Note: nearly all actives have a fitted effect of over 65% in size. Note: potency is the fitted concentration of half-maximal effect. The method, boiled down: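 Enzyme-substrate mix with proluciferin substrate (P450-Glo CYP2C19 system) preincubated with compounds 10 min at room temperature; NADPH regeneration solution added, 37C for 1 h; detection reagent stops reaction, luminescence read after 20 min. Ketoconazole positive control.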

The target of experiment [15] is Cytochrome P450 2C9 (Homo sapiens) (UniProt P11712). The experiment is described as follows: Cytochrome P450 Family 2 Subfamily C Member 9 (CYP2C9) small molecule antagonists: luciferase reporter qHTS assay (AID 1671198). Note: nearly all actives have a fitted effect of over 50% in size. Note: potency is the fitted concentration of half-maximal effect. In a few lines:
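P450-Glo proluciferin substrate with CYP2C9 enzyme; 10 min RT preincubation, then NADPH regeneration 1 h at 37C; luciferin detection reagent 20 min RT, luminescence in relative luminescence units.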

For experiment [16], the target named is Cytochrome P450 1A2 (Homo sapiens) (UniProt P05177). The experiment is described as follows: Cytochrome P450 Family 1 Subfamily A Member 2 (CYP1A2) small molecule antagonists: luciferase reporter qHTS assay (AID 1671199). Note: nearly all actives have a fitted effect of over 50% in size. Note: potency is the fitted concentration of half-maximal effect. In a few lines: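 Luminescence readout (relative luminescence units) after luciferin detection reagent, 20 min RT. Preceded by 1 h room-temperature CYP1A2 reaction with NADPH regeneration solution following 10 min compound preincubation with enzyme and proluciferin substrate. Furafylline positive control.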

The target in experiment [17] is Voltage-gated inwardly rectifying potassium channel KCNH2 (Homo sapiens) (UniProt Q12809). The experiment is described as follows: Human Ether-a-go-go-Related Gene (hERG) channel small molecule antagonists: fluorescence cell-based qHTS assay (AID 1671200). In a few lines: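 Read-out: thallium influx as a surrogate for potassium, tracked as fluorescence (480 nm ex/540 nm em) every second for 2 min after Stimulus Buffer addition in dye-loaded hERG-U2OS cells.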
In general terms: Block of hERG is tested as a sign of cardiac risk.

Experiment [18] concerns the target Cytochrome P450 3A4 (Homo sapiens) (UniProt P08684). As to the kind of experiment: Cytochrome P450 Family 3 Subfamily A Member 4 (CYP3A4) small molecule antagonists: luciferase reporter qHTS assay (AID 1671201). In a few lines:
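Luminescent readout (RLU) proportional to CYP3A4 activity, from luciferin generated off a proluciferin substrate. Enzyme–substrate mix plus compound 10 min at room temp, NADPH regeneration 1 h, detection reagent 20 min.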

Experiment [19] is described as follows: Caspase-3/7 induction in CHO-K1 cells by small molecules, qHTS assay (AID 1346980). Note: nearly all actives have a fitted effect of over 15% in size. In a few lines: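 Wild-type CHO-K1 cells exposed to compounds for 17hr at 37 C, 5% CO2. Caspase-3/7 activity then measured by Caspase-Glo 3/7 luminescence after 30min at room temperature.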
% is set by controls: 0 for no effect and ±100 for the full control effect.

Cytochrome P450 2C9 (Homo sapiens), sequence (P11712 whole entry, looked up): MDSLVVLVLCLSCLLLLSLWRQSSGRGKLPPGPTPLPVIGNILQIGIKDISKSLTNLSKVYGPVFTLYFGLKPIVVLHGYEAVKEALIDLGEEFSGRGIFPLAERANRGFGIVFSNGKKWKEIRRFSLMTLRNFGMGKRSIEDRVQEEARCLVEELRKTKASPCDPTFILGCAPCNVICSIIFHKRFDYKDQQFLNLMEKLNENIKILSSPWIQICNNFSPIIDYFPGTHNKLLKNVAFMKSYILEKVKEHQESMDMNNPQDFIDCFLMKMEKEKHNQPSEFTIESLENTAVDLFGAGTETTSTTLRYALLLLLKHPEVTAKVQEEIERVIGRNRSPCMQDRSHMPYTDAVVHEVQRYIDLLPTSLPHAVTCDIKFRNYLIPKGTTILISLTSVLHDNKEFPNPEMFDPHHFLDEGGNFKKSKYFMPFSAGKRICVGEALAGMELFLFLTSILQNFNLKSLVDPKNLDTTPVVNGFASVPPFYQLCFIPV
Nuclear receptor subfamily 1 group I member 2 (Homo sapiens), sequence (O75469 whole entry, looked up): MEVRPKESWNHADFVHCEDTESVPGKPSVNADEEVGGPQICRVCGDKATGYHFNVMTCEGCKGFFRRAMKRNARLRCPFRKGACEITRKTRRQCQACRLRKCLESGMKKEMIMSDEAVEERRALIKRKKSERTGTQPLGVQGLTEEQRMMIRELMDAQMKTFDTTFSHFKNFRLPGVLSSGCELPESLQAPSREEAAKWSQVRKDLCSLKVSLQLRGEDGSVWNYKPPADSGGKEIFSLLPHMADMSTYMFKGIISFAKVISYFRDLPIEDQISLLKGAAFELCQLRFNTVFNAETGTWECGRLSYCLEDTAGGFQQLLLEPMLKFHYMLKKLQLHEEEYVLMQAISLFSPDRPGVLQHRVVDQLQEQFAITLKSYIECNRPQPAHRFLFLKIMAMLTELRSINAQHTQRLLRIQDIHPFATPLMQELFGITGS
Cytochrome P450 2D6 (Homo sapiens), sequence (P10635 whole entry, looked up): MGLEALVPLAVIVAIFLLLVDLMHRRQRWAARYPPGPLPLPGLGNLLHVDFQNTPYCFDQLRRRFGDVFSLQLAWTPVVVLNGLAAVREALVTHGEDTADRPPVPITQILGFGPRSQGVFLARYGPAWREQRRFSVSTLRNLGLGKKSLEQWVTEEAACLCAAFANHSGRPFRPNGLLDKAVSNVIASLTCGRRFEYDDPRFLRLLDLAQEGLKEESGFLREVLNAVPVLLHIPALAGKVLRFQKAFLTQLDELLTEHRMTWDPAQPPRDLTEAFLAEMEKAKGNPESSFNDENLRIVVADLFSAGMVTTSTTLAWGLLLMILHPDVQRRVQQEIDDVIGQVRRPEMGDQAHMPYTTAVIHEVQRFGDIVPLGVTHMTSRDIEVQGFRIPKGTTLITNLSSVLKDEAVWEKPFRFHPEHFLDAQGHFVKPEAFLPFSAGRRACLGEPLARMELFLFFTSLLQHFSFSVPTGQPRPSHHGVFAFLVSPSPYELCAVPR
Voltage-gated inwardly rectifying potassium channel KCNH2 (Homo sapiens), sequence (Q12809 whole entry, looked up): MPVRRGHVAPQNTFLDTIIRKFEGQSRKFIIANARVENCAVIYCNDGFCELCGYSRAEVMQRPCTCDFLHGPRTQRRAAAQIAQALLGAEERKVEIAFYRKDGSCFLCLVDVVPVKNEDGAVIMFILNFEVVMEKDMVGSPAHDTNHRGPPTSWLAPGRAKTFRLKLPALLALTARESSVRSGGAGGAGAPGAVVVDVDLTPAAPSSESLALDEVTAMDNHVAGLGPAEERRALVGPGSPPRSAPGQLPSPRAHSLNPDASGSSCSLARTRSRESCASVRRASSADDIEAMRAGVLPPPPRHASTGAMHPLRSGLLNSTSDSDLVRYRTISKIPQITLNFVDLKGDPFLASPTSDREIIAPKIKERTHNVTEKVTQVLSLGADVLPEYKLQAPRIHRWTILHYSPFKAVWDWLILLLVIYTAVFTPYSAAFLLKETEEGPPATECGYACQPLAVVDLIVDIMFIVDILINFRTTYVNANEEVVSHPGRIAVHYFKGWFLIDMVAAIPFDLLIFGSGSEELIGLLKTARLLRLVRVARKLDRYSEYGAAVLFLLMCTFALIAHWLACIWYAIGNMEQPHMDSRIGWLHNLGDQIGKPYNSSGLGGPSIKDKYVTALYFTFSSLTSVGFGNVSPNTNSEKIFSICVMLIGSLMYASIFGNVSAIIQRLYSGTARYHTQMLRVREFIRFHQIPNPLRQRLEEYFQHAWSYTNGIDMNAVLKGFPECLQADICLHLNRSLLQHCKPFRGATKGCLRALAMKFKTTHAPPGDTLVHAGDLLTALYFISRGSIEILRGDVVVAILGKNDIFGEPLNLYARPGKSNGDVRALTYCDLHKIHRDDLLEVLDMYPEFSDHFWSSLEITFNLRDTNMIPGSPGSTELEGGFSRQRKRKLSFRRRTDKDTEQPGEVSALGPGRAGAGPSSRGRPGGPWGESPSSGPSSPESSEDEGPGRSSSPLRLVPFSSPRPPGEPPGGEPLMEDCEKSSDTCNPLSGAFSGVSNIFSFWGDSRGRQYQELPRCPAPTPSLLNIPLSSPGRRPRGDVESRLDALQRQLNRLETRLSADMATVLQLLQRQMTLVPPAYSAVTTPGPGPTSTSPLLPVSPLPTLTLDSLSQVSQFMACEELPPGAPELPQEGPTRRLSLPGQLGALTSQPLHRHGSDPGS
Cytochrome P450 1A2 (Homo sapiens), sequence (P05177 whole entry, looked up): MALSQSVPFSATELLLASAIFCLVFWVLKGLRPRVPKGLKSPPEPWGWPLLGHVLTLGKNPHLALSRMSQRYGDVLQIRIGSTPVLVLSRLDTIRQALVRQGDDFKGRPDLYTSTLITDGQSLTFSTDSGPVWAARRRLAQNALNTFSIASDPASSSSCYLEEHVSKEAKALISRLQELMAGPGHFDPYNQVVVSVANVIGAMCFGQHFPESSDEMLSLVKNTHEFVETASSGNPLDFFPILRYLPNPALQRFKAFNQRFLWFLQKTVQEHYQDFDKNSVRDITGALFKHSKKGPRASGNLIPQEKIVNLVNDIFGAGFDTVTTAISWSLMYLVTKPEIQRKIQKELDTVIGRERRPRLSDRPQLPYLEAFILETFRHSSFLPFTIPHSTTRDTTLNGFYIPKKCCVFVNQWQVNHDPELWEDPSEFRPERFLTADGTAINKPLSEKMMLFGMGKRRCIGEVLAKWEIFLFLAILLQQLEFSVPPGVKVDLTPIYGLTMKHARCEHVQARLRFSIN
Acetylcholinesterase (Homo sapiens), sequence (P22303 whole entry, looked up): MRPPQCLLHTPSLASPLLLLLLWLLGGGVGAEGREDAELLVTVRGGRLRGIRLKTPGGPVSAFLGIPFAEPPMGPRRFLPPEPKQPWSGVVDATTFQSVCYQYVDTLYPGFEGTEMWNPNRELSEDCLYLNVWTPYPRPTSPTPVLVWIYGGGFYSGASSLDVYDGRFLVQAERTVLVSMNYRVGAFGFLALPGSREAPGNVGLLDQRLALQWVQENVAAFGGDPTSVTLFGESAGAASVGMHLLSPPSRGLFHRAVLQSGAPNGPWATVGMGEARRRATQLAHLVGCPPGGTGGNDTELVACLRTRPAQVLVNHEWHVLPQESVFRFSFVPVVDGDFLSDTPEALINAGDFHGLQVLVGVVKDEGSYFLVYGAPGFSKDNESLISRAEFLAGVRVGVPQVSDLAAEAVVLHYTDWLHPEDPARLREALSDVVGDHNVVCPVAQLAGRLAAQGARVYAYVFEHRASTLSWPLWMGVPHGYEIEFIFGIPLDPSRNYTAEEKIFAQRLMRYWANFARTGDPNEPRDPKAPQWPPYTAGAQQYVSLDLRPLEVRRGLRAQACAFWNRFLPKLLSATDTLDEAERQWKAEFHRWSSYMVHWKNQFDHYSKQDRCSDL
Cytochrome P450 3A4 (Homo sapiens), sequence (P08684 whole entry, looked up): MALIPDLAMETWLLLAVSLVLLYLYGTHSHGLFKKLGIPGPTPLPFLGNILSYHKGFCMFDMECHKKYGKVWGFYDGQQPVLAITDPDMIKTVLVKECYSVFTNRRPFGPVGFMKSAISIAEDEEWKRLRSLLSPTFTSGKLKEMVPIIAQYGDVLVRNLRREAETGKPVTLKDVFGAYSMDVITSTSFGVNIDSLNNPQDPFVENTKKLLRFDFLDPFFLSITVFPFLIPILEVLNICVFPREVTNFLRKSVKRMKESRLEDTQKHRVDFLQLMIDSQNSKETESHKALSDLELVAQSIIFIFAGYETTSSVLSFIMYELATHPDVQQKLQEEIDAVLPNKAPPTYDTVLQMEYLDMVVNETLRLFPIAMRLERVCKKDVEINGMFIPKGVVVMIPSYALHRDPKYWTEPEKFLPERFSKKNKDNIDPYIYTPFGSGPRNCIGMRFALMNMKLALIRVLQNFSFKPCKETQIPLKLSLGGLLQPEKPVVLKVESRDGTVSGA
Cytochrome P450 2C19 (Homo sapiens), sequence (P33261 whole entry, looked up): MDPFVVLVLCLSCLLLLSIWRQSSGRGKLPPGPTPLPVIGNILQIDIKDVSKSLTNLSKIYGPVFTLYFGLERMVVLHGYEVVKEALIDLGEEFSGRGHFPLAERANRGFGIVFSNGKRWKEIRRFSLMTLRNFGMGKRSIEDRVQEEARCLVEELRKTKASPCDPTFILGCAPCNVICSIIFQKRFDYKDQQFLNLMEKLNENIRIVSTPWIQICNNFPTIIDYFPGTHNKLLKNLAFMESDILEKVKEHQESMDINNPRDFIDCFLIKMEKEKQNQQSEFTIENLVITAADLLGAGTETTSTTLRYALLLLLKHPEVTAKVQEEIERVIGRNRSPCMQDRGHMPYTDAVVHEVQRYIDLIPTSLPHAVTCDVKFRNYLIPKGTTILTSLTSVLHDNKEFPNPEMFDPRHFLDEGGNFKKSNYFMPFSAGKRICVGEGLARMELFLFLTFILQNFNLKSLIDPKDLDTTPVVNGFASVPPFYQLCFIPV

With `Cc1ccc(Cl)c(O)c1`, the compound was called inactive in [1] and in [3]. Moreover, the Potency entry in experiment [2], in [4], in experiment [5], in experiment [6], in experiment [8] and in experiment [9] was “inactive” throughout. Further, the Potency result in experiment [10], in experiment [11], in experiment [12], in experiment [13], in [14] and in experiment [15] was “inactive” throughout. Further, the Potency result in [16], in experiment [17] and in experiment [18] was “inactive” in each case. Moreover, the max activation in experiment [7] is -0.916%.

Turning to `NC(=O)OCCCc1ccccc1`, the result in [1] and in experiment [3] was inactive. Also, the Potency result in experiment [2], in experiment [4], in experiment [5], in experiment [6], in experiment [8] and in experiment [9] was “inactive” in each case. The Potency entry in [10], in [11], in [12], in experiment [13], in experiment [14] and in [15] was “inactive” in each case. Besides, the Potency result in experiment [17] and in [18] was “inactive” each time. Further, in experiment [7], the max activation is -3.96%. In addition, the Potency in [16] is 21.9 µM (active).

Take `CCC(=O)OC1(c2ccccc2)CCN(C)CC1`: the call in experiment [1] and in experiment [3] was inactive. In addition, the Potency result in experiment [2], in [4], in experiment [5], in experiment [6], in experiment [14] and in experiment [15] was “inactive” in each case. Besides, the Potency result in [16], in experiment [17] and in [18] was “inactive” throughout. Further, the Potency in [13] is 37.5 µM (active).

Regarding `CCN(CC)C1CCCCC1`, the compound was classed as inactive in experiment [1] and in [3]. The Potency entry in [2], in experiment [4], in experiment [5], in [6], in experiment [9] and in experiment [10] was “inactive” throughout. The Potency result in [11], in experiment [13], in experiment [14], in experiment [15], in experiment [17] and in experiment [18] was “inactive” throughout.

As to `CCN(CCO)CCO`, the call in [1], in [3] and in experiment [19] was inactive. For the same compound, the Potency entry in [2], in experiment [4], in [5], in [9], in experiment [10] and in [11] was “inactive” in each case. Further, the Potency entry in experiment [12], in experiment [13], in experiment [14], in experiment [16], in experiment [17] and in [18] was “inactive” each time.

As to `C[C@H](CN1CCOCC1)C(C(=O)N1CCCC1)(c1ccccc1)c1ccccc1`, the compound was called inactive in experiment [1], in [3] and in experiment [19]. Also, the Potency was 83.4 µM (active) in experiment [2], 43.3 µM (active) in experiment [13] and 96.9 µM (active) in [14]. Also, the Potency result in [4], in experiment [5], in [9], in experiment [12], in experiment [16] and in experiment [17] was “inactive” in each case.

For `COc1ccc2c(C(=O)c3ccc(Cl)cc3)c(C)n(CC(=O)O)c2c1`, the compound was classed as inactive in experiment [1] and in experiment [3]. The Potency entry in [2], in experiment [4], in experiment [5], in [6], in experiment [10] and in experiment [12] was “inactive” throughout. The Potency result in experiment [16], in experiment [17] and in experiment [18] was “inactive” in each case. In experiment [15], the Potency is 15.5 µM (active).
